According to the supplement of paper PMC9588786:
± gives the standard deviation of the averaged measurements.
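Further: viability read as CCK-8 absorbance at 450 nm in cells co-exposed to the GPX4 inhibitor RSL3, relative to a 0.01% DMSO vehicle control.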

What follows are molecules tested on HT-1080 (assay: relative cell viability with RSL3 co-treatment (fraction of control); higher = stronger protection from RSL3-induced ferroptosis (higher viability)). Settings: 10 µM.
With `O=C(c1ccc(Nc2nccc(-c3cc4ccccc4s3)n2)cc1)N1CCC(N2CCCC2)CC1` [IKK-16 (IKK Inhibitor VII)] the relative cell viability was 0.277 ± 0.038.
Molecule `O=c1cc(N2CCOCC2)oc2c(-c3ccccc3)cccc12` has a relative cell viability of 0.76 ± 0.16.
`O=C1Nc2ccccc2/C1=C1/Nc2ccccc2C1=O` [Indirubin] gave a relative cell viability of 0.75 ± 0.066.
`Cc1cc(Nc2nc(N[C@@H](C)c3ncc(F)cn3)ncc2Cl)[nH]n1` gave a relative cell viability of 0.597 ± 0.12.
`CCOc1ccn(-c2ccc(F)cc2)c(=O)c1C(=O)Nc1ccc(Oc2ccnc(N)c2Cl)c(F)c1` was tested, and the relative cell viability was 0.51 ± 0.092.
`NC1(Cc2ccc(Cl)cc2)CCN(c2ncnc3[nH]ccc23)CC1` showed a relative cell viability of 0.473 ± 0.25.
`OCCn1cc(-c2ccc3c(c2)CC/C3=N\O)c(-c2ccncc2)n1` gave a relative cell viability of 0.687 ± 0.13.
In the case of `Cn1cc(C2=C(c3ccc(Cl)cc3Cl)C(=O)NC2=O)c2ccccc21`, the relative cell viability is reported as 0.8333 ± 0.0058.
`Cn1ncc(Cl)c1-c1cc(C(=O)N[C@H](CN)Cc2ccc(F)c(F)c2)oc1Cl` was tested, and the relative cell viability was 0.753 ± 0.07.
`CS(=O)(=O)c1ccc(-c2cnc(N)c(C(=O)Nc3ccccc3)n2)cc1` was tested, and the relative cell viability was 0.713 ± 0.05.
`Cc1cc([C@@H](C)Nc2ccccc2C(=O)O)c2nc(N3CCOCC3)cc(=O)n2c1` was tested, and the relative cell viability was 0.593 ± 0.18.
In the case of `COc1cc(N2CCC(N)CC2)ccc1Nc1ncc(Cl)c(-c2c[nH]c3ccccc23)n1`, the relative cell viability is reported as 0.24 ± 0.062.
In the case of `Cc1cc(Nc2cc(N3CCN(C)CC3)nc(Sc3ccc(NC(=O)C4CC4)cc3)n2)n[nH]1` [Tozasertib (VX-680, MK-0457)], the relative cell viability is reported as 0.71 ± 0.01.
`O=C(NOCC1CC1)c1ccc(F)c(F)c1Nc1ccc(I)cc1Cl` was tested, and the relative cell viability was 0.693 ± 0.2.
`COc1cc2c(Oc3ccc4[nH]c(C)cc4c3F)ncnc2cc1OCCCN1CCCC1` [Cediranib (AZD2171)] gave a relative cell viability of 0.283 ± 0.023.
In the case of `CCc1cccc(CC)c1NC(=O)N1Cc2[nH]nc(NC(=O)c3ccc(N4CCN(C)CC4)cc3)c2C1`, the relative cell viability is reported as 0.53 ± 0.087.
In the case of `C=CC(=O)Nc1cccc(Nc2nc(Nc3ccc(OCCOC)cc3)ncc2F)c1`, the relative cell viability is reported as 0.563 ± 0.078.
Work on `C[S+]([O-])c1ccc(-c2nc(-c3ccc(F)cc3)c(-c3ccncc3)[nH]2)cc1` (stereo not drawn) yielded a relative cell viability of 0.603 ± 0.032.
With `CC(C)N(CCC(=O)c1ccc2ccccc2c1)Cc1ccccc1` the relative cell viability was 0.863 ± 0.12.
Molecule `C=CC(=O)Nc1ccc2ncnc(Nc3ccc(OCc4cccc(F)c4)c(Cl)c3)c2c1` has a relative cell viability of 1.01 ± 0.01.
`CN1CCN(C2CCN(C(=O)Nc3cc(Oc4ccc(NC(=O)C5(C(=O)Nc6ccc(F)cc6)CC5)c(F)c4)ccn3)CC2)CC1` [Golvatinib (E7050)] was tested, and the relative cell viability was 0.717 ± 0.065.
Molecule `CCN1CCN(Cc2ccc(-c3cc4c(N[C@H](C)c5ccccc5)ncnc4[nH]3)cc2)CC1` has a relative cell viability of 0.49 ± 0.02.
Molecule `COc1ccc(C(=O)Nc2sc3c(c2C(N)=O)CCCC3)cc1OC` has a relative cell viability of 0.66 ± 0.087.
Molecule `CC(C)NC[C@@H](C(=O)N1CCN(c2ncnc3c2[C@H](C)C[C@H]3O)CC1)c1ccc(Cl)cc1` [Ipatasertib (GDC-0068)] has a relative cell viability of 0.697 ± 0.12.
For `CCCS(=O)(=O)Nc1ccc(F)c(C(=O)c2c[nH]c3ncc(Cl)cc23)c1F`, the relative cell viability was 0.64 ± 0.036.
In the case of `COc1cc(Nc2c(C#N)cnc3cc(OCCCN4CCN(C)CC4)c(OC)cc23)c(Cl)cc1Cl` [Bosutinib (SKI-606)], the relative cell viability is reported as 0.867 ± 0.035.
`O=C(NC(NC(=S)Nc1ccc(F)c([N+](=O)[O-])c1)C(Cl)(Cl)Cl)C(c1ccccc1)c1ccccc1` (stereo not drawn) gave a relative cell viability of 0.62 ± 0.095.
`O=C(NCc1ccccc1)c1csc(Nc2ccncn2)n1` [Thiazovivin] showed a relative cell viability of 0.557 ± 0.24.
`CS(=O)(=O)N1CCc2c(-c3cnc(N)nc3)nc(N3CCOCC3)nc21` was tested, and the relative cell viability was 0.85 ± 0.061.
For `CC(=O)Nc1cccc(-n2c(=O)n(C3CC3)c(=O)c3c(Nc4ccc(I)cc4F)n(C)c(=O)c(C)c32)c1`, the relative cell viability was 0.78 ± 0.052.
`CCN(CC)CCCC(C)Nc1nc(C)cc(Nc2ccc3nc(C)cc(N)c3c2)n1` (stereo not drawn) was tested, and the relative cell viability was 0.583 ± 0.15.
For `CO[C@H]1CC[C@H](N2C(=O)CNc3ncc(-c4ccc(C(C)(C)O)nc4)nc32)CC1`, the relative cell viability was 0.733 ± 0.091.
Work on `CN1CCN(Cc2ccc(-c3cnc4[nH]cc(-c5ccc6[nH]ccc6c5)c4c3)cc2)CC1` yielded a relative cell viability of 0.497 ± 0.04.
Molecule `N#Cc1c(NC(=O)c2cccc3ccccc23)sc2c1CCCC2` [JNK Inhibitor IX] has a relative cell viability of 0.573 ± 0.049.
`CNC(=O)c1cc(Oc2ccc(NC(=O)Nc3cc(C(C)(C)C)nn3-c3ccc4ncccc4c3)c(F)c2)ccn1` [Rebastinib (DCC-2036)] gave a relative cell viability of 0.3 ± 0.085.
`CCOc1cc(C(=O)N2CCC(N3CCN(C)CC3)CC2)ccc1Nc1ncc2c(n1)N(C1CCCC1)c1ccccc1C(=O)N2C` showed a relative cell viability of 0.457 ± 0.031.
In the case of `CS(=O)(=O)CCNCc1ccc(-c2ccc3ncnc(Nc4ccc(OCc5cccc(F)c5)c(Cl)c4)c3c2)o1`, the relative cell viability is reported as 0.673 ± 0.032.
`C=CC(=O)Nc1cccc(Oc2nc(Nc3ccc(N4CCN(C)CC4)cc3OC)ncc2Cl)c1` showed a relative cell viability of 0.927 ± 0.04.
